LASV entry inh: Lassa virus entry inhibition; Lassa virus pseudotype entry inhibition, cell reporter; Potency, µM (top dose mostly 37.9 µM), for the others: at the top dose activity change, negative = inhibition, usual class: inhibitors; actives 1.2% (n = 300,000); calls by dose curve; tested in HEK293 cells; further: potency means the concentration at half of the fitted maximal effect; on the % scale 0 is the no-effect control and ±100 the full control effect; nearly all actives have a fitted effect of over 50% in size
Shiga toxin inh: blocks Shiga toxin action in Vero cells. Vero cells, Shiga toxin protein synthesis inhibition reporter. inhibition, % at 38.7 µM. actives 9.2% (n = 290,000). AID 2315; in the data active means inhibition mostly above about 28%, no sharp cut-off; inactive means mostly below about 43%; further: 0% is about no effect
Pf growth 96h: inhibits malaria parasite growth, 96 h. P. falciparum luciferase reporter growth, 96 h. Potency, µM (top dose mostly 28.7 µM), for the others: at the highest dose activity change, negative = inhibition, most hits filed as inhibitors. actives 6.9% (n = 320,000). AID 504834; further: potency means the concentration at half of the fitted maximal effect; on the % scale 0 is the no-effect control and ±100 the full control effect
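Two parasite generations (96 h, 37 C, 5% CO2) of compound exposure in infected erythrocytes (0.05% parasitemia, 2% hematocrit). Luciferase-reporter P. falciparum; decreased luminescence indicates inhibited growth, aimed at apicoplast-acting delayed death.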
Pf growth 48h: P. falciparum growth inhibition at 48 hours (one generation); P. falciparum luciferase growth in erythrocytes, 48 h; Potency, µM (series often up to 28.7 µM), inactives show at the top dose activity change, negative = inhibition, most hits filed as inhibitors; actives 5.9% (n = 310,000); AID 504832; further: potency means the concentration at half of the fitted maximal effect; on the % scale 0 is the no-effect control and ±100 the full control effect
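In quantitative HTS format, infected erythrocytes bearing luciferase-reporter parasites were treated for a single generation at 37 C. Luminescence after adding detection reagent served as the growth measure.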
Cycloheximide cs: counter-screen for Shiga toxin inhibitors: cycloheximide protein synthesis inhibition | cell reporter, cycloheximide protein synthesis inhibition counterscreen | actives 12% (n = 300,000) | max response, % | AID 2314; in the data active means max response mostly above about 13%, no sharp cut-off; inactive means mostly below about 14%; further: read at 38.3 µM for the half of the compounds with a filed dose; 0% is about no effect
MARV entry inh: inhibitors of Marburg virus binding or cell entry. Marburg virus pseudotyped entry inhibition, cell reporter. Potency, µM (series often up to 37.8 µM), inactives show at the top dose activity change, negative = inhibition, hits mostly inhibitors. actives 1.8% (n = 300,000). AID 540276; calls by dose curve; tested in HEK293 cells; further: potency means the concentration at half of the fitted maximal effect; on the % scale 0 is the no-effect control and ±100 the full control effect
An asterisk follows results filed as active; ? = inconclusive; / = no result shown; [ ] = dose if it differs, or a comment. This is a sample that favours compounds with a hit; in the whole collection about 19% have one here. Unless noted, the call rests on the fitted dose curve; in most records, active means well fitted inhibition curve with a large enough effect; inconclusive means small, poorly fitted or top-dose-only effect, or another doubt; inactive means no such curve, though single readings can be large or run the other way.

SMILES	LASV entry inh	Shiga toxin inh	Pf growth 96h	Pf growth 48h	Cycloheximide cs	MARV entry inh
Cc1ccnc(NC(=S)NC(=O)/C=C/c2ccc(Cl)cc2)c1	23%	26*	4.1µM*	57%	26*	10%
Cn1c(=O)c2[nH]c(SCc3ccccn3)nc2n(C)c1=S	/	-3	?	14%	-3	/
COc1ccc2[nH]c3nc(SC(C)C)nnc3c2c1	2.2µM*	105*	5.2µM*	405%	68*	?
c1ccc(-n2nnnc2SCCCSc2nc3ccccc3s2)cc1	1%	-9	4.1µM*	/	1	2%
COc1ccc(S(=O)(=O)N(C)CC(=O)N2CCN(c3ccccc3)CC2)cc1	/	1	2%	-24%	-2	?
CCc1ccc2nc(NC(=O)c3ccc(N4C(=O)CCC4=O)cc3)sc2c1	?	38*	48%	37%	22*	9%[46.1 µM]
CCOC(=O)c1ccc(NC(=O)Nn2cnnc2)cc1	/	-1	32%	39%	9	/
Cc1ccc(-n2c(O)c(/C=N/N3CCCCC3c3cccnc3)c(=O)[nH]c2=S)cc1 (centres undefined)	2%	-6	?	14%	-6	7%
CN(C)CCN(C(=O)CN1C(=O)c2ccccc2C1=O)c1nc2cc3c(cc2s1)OCO3	?	49	11%	?	27*	6%
O=C(N/N=C/c1cn[nH]c1-c1ccccc1)c1ccco1	18%[46.1 µM]	72*	-12%	-7%	26*	?
O=C(NCCc1cccs1)c1ccc(Cl)cc1	5.6µM*	35*	21%	92%	20*	?
O=C(O)CN1C(=O)/C(=C\c2cccc(OCc3ccccc3)c2)SC1=S	/	/	15µM*	14%	1	/
Cc1ccc2nc(C(=O)N3CCCC(Nc4ccc(F)cc4)C3)cn2c1 (centres undefined)	14%	81*	68%	42%	28*	26%
COc1ccccc1OCCSc1nc2ccc([N+](=O)[O-])cc2s1	11%	-11	?	6%	10*	23%
CN(C)c1ccc(NC(=O)COC(=O)CCC(=O)c2ccc(F)cc2)cc1	9%	3	-31%	/	5	-3%
O=C(CSc1nnc(-c2ccccc2)n1-c1ccc(Cl)cc1)NNC(=S)Nc1ccccc1	14%	-5	0%	12%	-1	-1%
COc1ccc(N2CCN(C(=O)c3ccc(SC)cc3OC)CC2)cc1	1%	36	0%	15%	9	?
CC(C)N1CCC(=NNC(=O)c2ccc(Br)o2)CC1	0%	37*	0%	?	42*	?
Cc1ccc(C(=O)COC(=O)c2ccc(Br)o2)cc1C	?	63*	8%	/	40*	0%
COc1cccc(CNc2nc3ccccc3n2C(C)C)c1O	-12%[46.1 µM]	16	?	?	9	-6%[46.1 µM]
O=C(COc1ccc(/C=N/NC(=O)c2cccnc2)cc1)Nc1ccccc1	1%	25	-5%	15%	29*	?
Cc1cc(C(=O)CN2C(=O)C(=O)N(Cc3ccccc3)C2=O)c(C)n1CC1COc2ccccc2O1 (centres undefined)	-28%	15	?	?	1	?
COc1ccc2cc(/C=C3\SC(=S)NC3=O)c(N3CCOCC3)nc2c1	?	-8	?	?	-3	11µM*
O=C(COC(=O)c1cccc2c1C(=O)c1ccccc1C2=O)NC1CCCCC1	?	-11	?	?	-7	?
Oc1ccc(-c2nccs2)cc1	8%[46.1 µM]	/	/	/	/	8%[46.1 µM]
SMILES	LASV entry inh	Shiga toxin inh	Pf growth 96h	Pf growth 48h	Cycloheximide cs	MARV entry inh
N#C/C(=C\c1ccccc1)c1nc(-c2cc3cc(Br)ccc3oc2=O)cs1	-13%[46.1 µM]	/	/	/	/	/
Cc1c(-c2ccccc2)c(=O)oc2ccc(O)cc12	/	-2	17%	3%	1	/
O=C(Nc1ccc(N2CCCC2)c(Cl)c1)c1ccco1	12µM*	92*	13%	-4%	32*	?
CCc1cc(=O)oc2c(C)c(OC(C)C(=O)N3CC[C@@]4(O)CCCC[C@H]4C3)ccc12 (some centres undefined)	/	-9	12µM*	?	-4	/
COCCN1C(=O)c2ccccc2C(C(=O)Nc2ccc3c(c2)OCCO3)C1c1ccc(F)cc1 (centres undefined)	7%	3	?	?	2	?
O=C1OC/C(=C(/O)c2ccc(Cl)cc2)C1=O	/	-4	-8%	12µM*	7	/
O=C(OCC(=O)N1CCCCC1)c1ccccc1SCC(=O)N1CCCCC1	-8%	31	6%	-4%	20*	11%
COc1cccc(CNC(=O)C(NS(=O)(=O)c2ccc3c(c2)CCN3C(C)=O)C(C)C)c1 (centres undefined)	4%[46.1 µM]	29	-11%	-10%	24*	?
COCC1CCCN(C(=O)c2ccc3oc(Cc4ccc(Cl)cc4)nc3c2)C1 (centres undefined)	/	18	-3%	?	21	/
O=C(COc1ccc(Br)cc1)Nc1cc(S(=O)(=O)N2CCCCC2)ccc1N1CCCCC1	10%	-3	1.9µM*	-12%	-3	0%
COc1ccc(C(=O)On2c(-c3ccc(Br)cc3)nc3ccccc3c2=O)cc1	?	93*	56%	1%	32*	?
CC(=Nc1ccc(C)c(C)c1)C1=C(O)CSC1=O	17%	45	-28%	/	23*	14%[46.1 µM]
COc1ccc(N(CC(=O)NCCC2=CCCCC2)S(=O)(=O)c2ccccc2F)cc1	5%	8	10µM*	?	7	?
COc1ccc(F)cc1S(=O)(=O)N1CCN(c2ccccn2)CC1	5%	6	?	-4%	-1	?
O=c1[nH]c(=S)[nH]c2c1CN(Cc1ccc(F)cc1)CC2	/	-6	46%	-15%	12	/
CN(C)CCC(O)(c1ccccc1)c1ccccc1Cl (centres undefined)	?	/	/	/	/	-20%
CCN1C(=S)SC(=O)C1=C1C=C(C)N(CCO)C(C)=C1	?	125*	27%	/	71*	?
COCCNC(=S)N(CCCO)Cc1cc2cc3c(cc2[nH]c1=O)OCCO3	6%	-5	0%	-1%	-1	-8%
COc1ccc(NC(=S)NNC(=O)C2CC2c2ccc(C)cc2)cc1 (centres undefined)	?	-4	?	-12%	-3	3%
CS(=O)(=O)N(CC(=O)NN=C1CCCCCC1)c1ccc(Oc2ccccc2)cc1	/	14	-21%	11%	15	/
COc1cccc(C(=O)C2CN(c3ccccc3)CC2c2ccc(Cl)cc2)c1 (centres undefined)	-28%	53	10µM*	10µM*	23*	-28%
O=C(CNC(=O)c1ccco1)N=Nc1c(O)[nH]c2ccc(Br)cc12	/	-6	22%	27%	-2	/
CCn1ncc(CN2CCC(C(=O)Nc3cccc(-c4cccc(F)c4)c3)CC2)c1C	/	-5	78%	?	-2	/
CC1CCCC(C)N1C(=O)COc1ccc([N+](=O)[O-])cc1Cl (centres undefined)	/	19	-7%	8%	18	/
